Here are results for 50 molecules from PubChem BioAssay AID1851 (National Center for Advancing Translational Sciences (NCATS), 2009).

About 5,100 (32%) of roughly 16,000 compounds were called active. About 25% were inconclusive and are not listed. The list shows a part of the results. A number with no mark means an inactive call. The call rests on the fitted dose curve; in most records, active means well fitted curve in the direction sought with a large enough effect; inconclusive means small, poorly fitted or top-dose-only effect, or effect the other way; inactive means no such curve, though single readings can be large or run the other way.
On the % scale 0 is the no-effect control and ±100 the full control effect.

For the test, the target named is Cytochrome P450 3A4 (Homo sapiens) (UniProt P08684). The experiment in a line: Cytochrome panel assay with activity outcomes. To be noted: recombinant CYP, pro-luciferin dealkylation, luminescence, p450-cyp3a4; series mostly up to 57.1 µM; activity, negative = inhibition: at the top concentration.
Sequence of Cytochrome P450 3A4 (Homo sapiens) (P08684 whole entry, looked up): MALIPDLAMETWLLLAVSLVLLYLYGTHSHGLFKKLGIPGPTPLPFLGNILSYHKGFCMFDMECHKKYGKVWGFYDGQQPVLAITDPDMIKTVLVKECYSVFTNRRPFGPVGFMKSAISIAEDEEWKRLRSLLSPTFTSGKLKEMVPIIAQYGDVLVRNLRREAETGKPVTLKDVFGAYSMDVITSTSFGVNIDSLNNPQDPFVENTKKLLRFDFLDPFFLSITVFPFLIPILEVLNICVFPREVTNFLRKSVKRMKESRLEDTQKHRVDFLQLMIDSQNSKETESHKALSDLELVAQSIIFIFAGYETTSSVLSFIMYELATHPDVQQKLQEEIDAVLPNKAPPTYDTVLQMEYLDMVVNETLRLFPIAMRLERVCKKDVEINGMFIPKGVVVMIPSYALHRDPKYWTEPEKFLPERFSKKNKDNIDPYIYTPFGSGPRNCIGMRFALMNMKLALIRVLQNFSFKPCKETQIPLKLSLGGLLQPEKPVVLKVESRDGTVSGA
With `COc1ccc(NC(=O)NCCCN2CCCCC2C)cc1` (stereo not given), the “activity, negative = inhibition” value was -9.37%. As to `CCC/C=C(\CCC)C(NS(=O)(=O)c1ccc(Cl)cc1)c1ccccc1` (stereo not given), the AC50 is 7.94 µM (active). Consider `CCOC(=O)N1CCN(c2c(-c3ccccc3)c3cc(Cl)ccc3[nH]c2=O)CC1`, for which the “activity, negative = inhibition” value was 10.2%. As for `CC1=N/C(=C\c2ccc([N+](=O)[O-])cc2)C(=O)N1c1ccc(Br)c(C)c1`, the AC50 was 2.82 µM (active).

As for `CCOC(=O)c1ccc(CNC(=O)C2CCCCC2C(=O)OCC(F)(F)F)o1` (stereo not given), the “activity, negative = inhibition” value is -12.7%. As for `O=c1c2ccccc2ncn1CCCSc1ccccc1`, the “activity, negative = inhibition” value is -8.34%. As to `COc1cccc(Nc2ncc3nc(-c4ccccc4)c(=O)n(Cc4cccs4)c3n2)c1`, the “activity, negative = inhibition” value was -21.3%. For `COc1ccccc1-c1cncnc1N1CCN(C)CC1`, the AC50 is 2.51 µM (active).

Consider `O=C(CCCCn1c(=O)c2ccccc2n(CC(=O)NC2CCCC2)c1=O)NC1CCCC1`, for which the AC50 was 5.01 µM (active). Consider `C[C@@]1(C(=O)O)CCC[C@@H]1C(=O)O`, for which the activity, negative = inhibition was -5.72% [at 11.4 µM]. `COCCn1c(=O)c(-c2cccc(C#N)c2)nc2cnc(OCc3ccccc3)nc21`: the AC50 is 10 µM (active). As to `Cc1cnc(CNc2ccnc(-c3cccc(C#N)c3)n2)cn1`, the AC50 is 12.6 µM (active).

With `COC(=O)[C@@]1(Cc2ccccc2)[C@H]2c3cc(C(=O)N4CCCC4)n(CCc4ccccn4)c3C[C@H]2CN1C(=O)c1ccccc1`, the half-maximal activity concentration (AC50) was 2 µM (active). Regarding `CCN=C1NN=C(c2ccc(C)cc2)CS1`, the concentration at half-maximal activity (AC50) was 15.8 µM (active). As for `C/C(=N\O)c1cccc[n+]1Cc1ccccc1`, the activity, negative = inhibition was -11.2% [at 11.4 µM]. As for `CC1=CC=CN2CC(O)CN=C12` (stereo not given), the “activity, negative = inhibition” value is -1.24%.

On to `Cc1ccc(Nc2nc(-c3c(C)nc4ncccn34)cs2)cc1`, for which the AC50 is 25.1 µM (active). For the molecule `CCn1c(SCC(=O)N2CCN(S(=O)(=O)c3ccccc3)CC2)nnc1-c1cccs1`, the AC50 was 1.12 µM (active). On the same count and under the same terms, to `COc1cc(O)oc1C=Nc1ccc(Cl)cc1` belongs 15.8 µM (active). `O=C(Nc1cccnc1)c1ccc2snnc2c1`: the AC50 was 11.2 µM (active).

On to `O=C(O)c1cc2cc(Cl)ccc2oc1=O`, for which the “activity, negative = inhibition” value was -15.1%. The same measure, in the same setting: to `FC(F)(F)c1ccccc1-c1nccc(N2CCNCC2)n1` belongs -10.8%. For the molecule `CCn1c(SCC(=O)OC)nc2sc3c(c2c1=O)CCC3`, the “activity, negative = inhibition” value was -18.1%. For the molecule `COc1ccc2[nH]cc(CCNc3ncnc4ccc(-c5ccoc5)cc34)c2c1`, the AC50 is 3.98 µM (active). Take `CN(C)c1nc(-c2cccc(NS(C)(=O)=O)c2)nc2ccccc12`: the half-maximal activity concentration (AC50) was 6.31 µM (active).

Consider `CN(C)CCNCCN`, for which the activity, negative = inhibition was -3.91% [at 11.4 µM].

Take `Nc1nc(SCc2ccccc2[N+](=O)[O-])c2[nH]cnc2n1`: the AC50 is 3.16 µM (active). Regarding `Cc1ccc(SCc2nnc(NC(=O)c3ccccc3)s2)cc1`, the “activity, negative = inhibition” value is 6.01%.

Turning to `NC1(C(=O)O)CC(C(=O)O)C1` (stereo not given), the “activity, negative = inhibition” value is -11.5%. As to `Cc1ccc(C(=O)N2CCN(c3cc(=O)[nH]nc3-c3ccccc3)CC2)cc1`, the “activity, negative = inhibition” value was 6.24%.

`O=C(c1cccc(F)c1)N1CCC2(CCCN(C(c3ccccc3)c3ccccc3)C2)CC1`: the “activity, negative = inhibition” value is -29.9%. In the case of `NCCSc1nc(-c2ccccc2)c(-c2ccccc2)o1`, the activity, negative = inhibition was -23.1% [at 11.4 µM]. Take `CCOC(=O)CC(NC(=O)c1ccco1)c1ccc(OC)cc1` (stereo not given): the “activity, negative = inhibition” value is 13.6%. Consider `CCOc1ccc(-c2nnc3n2N=C(c2ccc(OC)cc2)CS3)cc1`, for which the AC50 is 15.8 µM (active). On to `C[C@@](N)(Cc1c[nH]c2ccccc12)C(=O)O`, for which the activity, negative = inhibition is -19.3% [at 11.4 µM]. Take `COc1ccc(-n2c(=O)c(-c3ccc(Cl)cc3)nc3cncnc32)cc1`: the AC50 is 15.8 µM (active). Turning to `CCN1C(=O)[C@H]2[C@H]3[C@H](O)[C@H](O)C/C(=N/O[C@@H](C)c4cn([C@H]5COC[C@H]5O)nn4)[C@@H]3CC[C@@H]2C1=O`, the activity, negative = inhibition is -18.4% [at 11.4 µM]. As to `c1ccc2c(-n3ccnc3)nc(-c3ccoc3)nc2c1`, the AC50 was 0.2 µM (active). Regarding `CN(C)c1ccc(-c2nc(N(C)Cc3ccco3)c3ccccc3n2)cc1`, the AC50 is 10 µM (active). On to `O=c1c(-c2ccc(F)cc2)nc2cnc(N3CCOCC3)nc2n1C[C@H]1CCCO1`, for which the “activity, negative = inhibition” value was -17.4%.

For `O=C(Nc1ccc2c(c1)OCCO2)C1CCN(C(=O)c2ccccc2)CC1`, the “activity, negative = inhibition” value was 21.8%.

Regarding `COc1ccc(/C=C2\SC(=O)N(CCNC(=O)C3CC(=O)N(c4ccccc4)C3)C2=O)cc1` (stereo not given), the AC50 is 2.82 µM (active).

For the molecule `O=C(O)[C@H](Cc1c[nH]c2ccccc12)N1C(=O)c2ccccc2C1=O`, the activity, negative = inhibition is -3.21% [at 11.4 µM]. As for `Cn1c(CC(=O)Nc2ccc(Cl)c(Cl)c2)nnc1SCC(=O)N1CCN(c2ccccc2)CC1`, the concentration at half-maximal activity (AC50) was 1.58 µM (active). Still for that read-out and setting: the value for `CCNc1ncc2nc(CCc3ccccc3)c(=O)n(Cc3ccc(F)cc3)c2n1` was 2.51 µM (active).

Turning to `CC(C)(C)n1nc(-c2ccc(Cl)cc2)c2c(N)ncnc21`, the “activity, negative = inhibition” value is -12.7%.

For `O=[N+]([O-])c1ccc(/C=N/n2c(COc3ccccc3)n[nH]c2=S)cc1`, the AC50 is 15.8 µM (active). Consider `Cc1ccc(NCC(=O)N/N=C/c2ccc(OC(=O)c3ccco3)cc2)cc1`, for which the AC50 is 17.8 µM (active). With `Cc1cccc2c1Oc1ccccc1[C@@H]2NC(=O)c1ccc([N+](=O)[O-])cc1`, the activity, negative = inhibition was -14% [at 11.4 µM]. `CCCCNC(=O)CCC(=O)Nc1ccc2nc(N3CCOCC3)cc(C)c2c1`: the AC50 was 5.01 µM (active).

A word on the AC50: it is the midpoint of the concentration-response curve, whichever way the signal moves.
